From PubChem
MRP resist rev: MRP-mediated drug resistance reversal; H69AR cells + 2 uM doxorubicin, CellTiter-Glo, 72 h; differential viability (reversal), % at 10 µM; 0.04% of 85,000 active; AID 602;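 active = viability drop by adding the cancer drug above about 55%, with treated viability meeting a 40% cutoff, limit read from the data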;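 also: viability without doxorubicin minus viability with 2 µM doxorubicin for each compound; larger differential means the compound sensitizes cells more to doxorubicin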
ERb SRC1 inh: blocks coactivator binding to human estrogen receptor beta | Q92731 | TR-FRET ER-beta LBD / SRC1-Cy5 peptide binding; receptor agonist-loaded with 1 µM estradiol | inhibition, % at 25.6 µM | 1.3% of 86,000 active | AID 633;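 active = compounds whose percent inhibition of the receptor-coactivator binding signal exceeds about 50% in the single-dose screen, limit read from the data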;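 also: 0% = receptor plus peptide wells without compound and 100% = peptide-only wells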
MRP-1 activ: activators of MRP-1. AID 799. H69AR cells + doxorubicin, viability rescue, CellTiter-Glo. viability increase, % at 10 µM. 0.61% of 140,000 active;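 active = viability gain under doxorubicin at or above a set limit, the compound median plus 3 SD, cut at about 4.7% in these data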;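 also: MRP-1 overexpressing cells given doxorubicin 25 µM after compound pretreatment; 18-22 h compound pretreatment then 72 h with doxorubicin before readout; 0% = doxorubicin-only wells and 100% = vehicle-treated cells without doxorubicin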
ERa coact pot: ER-alpha (human) coactivator binding potentiation. P03372. TR-FRET ERalpha-LBD/SRC-Cy5 coactivator binding, 2 h; 100 = basal binding, no effect. coactivator binding (% of control), % at 25.6 µM. 1.3% of 86,000 active; in the data active = activity above about 200%;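 also: binding measured in presence of low estradiol as agonist stimulus; 0% = peptide alone without receptor and 100% = receptor with peptide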
Smad3 FoxH1 inh: Smad3 (human) transcription factor binding inhibition; AID 630; TR-FRET Smad3/Dy647-FoxH1 peptide binding, europium anti-His; inhibition, % at 25 µM; 0.29% of 88,000 active; P84022;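 active = compounds that reduce the energy-transfer binding signal between the protein and its labelled peptide by more than half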;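 also: 0% = Smad3 plus labelled peptide maximal FRET and 100% = peptide-only background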
Target sequence (P84022 whole entry, looked up): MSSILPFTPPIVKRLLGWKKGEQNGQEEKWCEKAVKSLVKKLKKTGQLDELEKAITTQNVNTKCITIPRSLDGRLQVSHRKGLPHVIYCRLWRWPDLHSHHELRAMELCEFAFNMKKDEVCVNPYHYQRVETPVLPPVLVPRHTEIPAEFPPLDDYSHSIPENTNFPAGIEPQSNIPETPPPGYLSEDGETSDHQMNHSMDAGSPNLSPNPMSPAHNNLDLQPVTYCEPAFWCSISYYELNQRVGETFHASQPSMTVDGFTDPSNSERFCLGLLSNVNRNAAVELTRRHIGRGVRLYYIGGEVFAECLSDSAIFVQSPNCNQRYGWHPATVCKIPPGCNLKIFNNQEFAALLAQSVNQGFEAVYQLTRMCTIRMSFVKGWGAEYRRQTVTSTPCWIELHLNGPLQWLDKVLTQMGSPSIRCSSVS
ERa SRC1 inh: blocks coactivator binding to human estrogen receptor alpha. 1.7% of 86,000 active. AID 629. inhibition, % at 25.6 µM. TR-FRET ER-alpha LBD / SRC-1 peptide, estradiol-bound; in the data active = inhibition above about 50%;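 also: 0% = receptor plus peptide control and 100% = peptide only without receptor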
Starred values were filed as active, the others as inactive; [ ] = dose if it differs, or a comment. Most compounds without a hit are left out; they make up all but 2.9% or so of the library.

Results for COC(=O)C1=C(O)/C(=C\c2ccc(CNC(=O)C(=O)Nc3ccc(C)cc3)o2)N=C1C ?
MRP resist rev: 3.8; ERb SRC1 inh: 42.7; MRP-1 activ: -5.7; ERa coact pot: 36.5; Smad3 FoxH1 inh: -16.9; ERa SRC1 inh: 72.3*[fluorescence artefact?]

How did c1ccc(-c2nnn(CCN3CCCCC3)n2)cc1 do in these assays?
Smad3 FoxH1 inh: -2.0

How did CC1CCN(CCCNC(=O)c2coc3nc4ccccc4nc23)CC1 do in these assays?
MRP resist rev: 15.6; ERb SRC1 inh: -9.3; MRP-1 activ: 1.8; ERa coact pot: 114.2; Smad3 FoxH1 inh: 0.4; ERa SRC1 inh: -11.8

How did COc1ccc(CNC(=O)c2cc3c(=O)n4ccccc4nc3n(Cc3ccco3)c2=N)cc1 do in these assays?
MRP resist rev: -16.6; ERb SRC1 inh: 57.3*[fluorescence artefact?]; ERa coact pot: 35.6; Smad3 FoxH1 inh: 7.3; ERa SRC1 inh: 91.4*[fluorescence artefact?]

How did NNC(=O)CN1C(c2cccc(Cl)c2)=Nc2ccc(Br)cc2C1c1ccccc1 (centres undefined) do in these assays?
MRP-1 activ: 0.9

Results for COc1ccc2nc(NCN3C(=O)c4ccccc4C3=O)sc2c1 ?
Smad3 FoxH1 inh: -27.1

What do the screens show for `O=C(O)C1=C/C(=C(/c2ccccc2)c2cc(C(=O)O)c(O)c3ccccc23)c2ccccc2C1=O`?
Smad3 FoxH1 inh: 4.3

Results for COc1cccc(Cn2nnc(C(=O)NCc3ccccc3Cl)c2N)c1 ?
MRP resist rev: 7.1; ERb SRC1 inh: -12.3; MRP-1 activ: 1.0; ERa coact pot: 109.4; Smad3 FoxH1 inh: -10.1; ERa SRC1 inh: -8.9

Results for O=c1c(C(c2ccccc2)c2c(O)sc3ccccc3c2=O)c(O)sc2ccccc12 ?
MRP resist rev: 24.6; ERb SRC1 inh: 28.8; MRP-1 activ: -0.9; ERa coact pot: 118.6; Smad3 FoxH1 inh: 17.0; ERa SRC1 inh: 81.2*[fluorescence artefact?]

How did CCN(CC)c1ccc(NC(=O)c2cnc3ccccn3c2=O)c(C)c1 do in these assays?
MRP resist rev: -8.7; ERb SRC1 inh: -1.2; MRP-1 activ: 0.2; ERa coact pot: 628.6*[fluorescence artefact?]; Smad3 FoxH1 inh: -1.5; ERa SRC1 inh: -40.7

What do the screens show for `O=c1c2c3c(sc2n(CCN2CCCC2)c(=O)n1Cc1ccco1)CCCCC3`?
MRP resist rev: -5.0; ERb SRC1 inh: -11.7; MRP-1 activ: -5.3; ERa coact pot: 115.2; Smad3 FoxH1 inh: -0.1; ERa SRC1 inh: -2.0

What do the screens show for `O=C(O)CCSCc1ccccc1`?
Smad3 FoxH1 inh: -3.8

How did CN(C)S(=O)(=O)N(CC(=O)N(Cc1ccccc1)Cc1ccccc1)c1ccccc1 do in these assays?
MRP resist rev: -10.7; ERb SRC1 inh: 37.3; MRP-1 activ: -3.1; ERa coact pot: 110.6; Smad3 FoxH1 inh: -0.8; ERa SRC1 inh: 54.5*

What do the screens show for `C=CCOc1ccc(CNc2ccc(NC(=O)CC(C)C)cc2)cc1OC`?
MRP-1 activ: 17.7*

What do the screens show for `CC(C)c1ccc(-c2c(C#N)c(N)nc(SCC(=O)N3CCCCC3)c2C#N)cc1`?
MRP resist rev: 3.0; ERb SRC1 inh: 43.2; MRP-1 activ: -4.2; ERa coact pot: 186.2; Smad3 FoxH1 inh: -7.0; ERa SRC1 inh: 50.1*[fluorescence artefact?]

What do the screens show for `O=C(NCc1ccco1)c1cc(-c2ccncc2)nc2ccccc12`?
MRP resist rev: 13.2; ERb SRC1 inh: -0.5; MRP-1 activ: -3.3; ERa coact pot: 109.9; Smad3 FoxH1 inh: 9.9; ERa SRC1 inh: -11.2

What do the screens show for `COCCCNc1nc2c([nH]1)c(=O)[nH]c(=O)n2C`?
MRP resist rev: 7.1; ERb SRC1 inh: 52.2*; MRP-1 activ: -0.1; ERa coact pot: 158.8; Smad3 FoxH1 inh: 1.3; ERa SRC1 inh: -8.5

How did c1ccc(C[n+]2cccc(-c3cc4ccccc4[nH]3)c2)cc1 do in these assays?
Smad3 FoxH1 inh: 3.4

Results for O=C(Nc1cccc(C(F)(F)F)c1)c1cc2ncc(Br)cn2n1 ?
MRP resist rev: 4.3; ERb SRC1 inh: 46.9; MRP-1 activ: -1.4; ERa coact pot: 123.8; Smad3 FoxH1 inh: -26.1; ERa SRC1 inh: 44.8

Results for c1ccc(C2=NN[C@@H]3c4ccccc4-c4ccccc4N3C2)cc1 ?
Smad3 FoxH1 inh: 13.2

What do the screens show for `CCN(C(=O)CN1CCCc2ccccc21)c1c(N)n(Cc2ccccc2)c(=O)[nH]c1=O`?
MRP resist rev: 6.5; ERb SRC1 inh: 80.3*[fluorescence artefact?]; ERa coact pot: 105.0; Smad3 FoxH1 inh: -14.0; ERa SRC1 inh: -10.3

How did Cc1ccc(NC(=O)c2c(O)c3ccccc3n(C)c2=O)nc1 do in these assays?
MRP resist rev: -6.8; ERb SRC1 inh: 29.9; MRP-1 activ: -2.6; ERa coact pot: 76.0; Smad3 FoxH1 inh: 2.4; ERa SRC1 inh: 18.9

How did COc1ccc(Cn2nnnc2C(c2ccccc2OC)N2CCC(C(N)=O)CC2)cc1 (centres undefined) do in these assays?
MRP resist rev: -17.7; ERb SRC1 inh: 64.2*; MRP-1 activ: -1.1; ERa coact pot: 99.6; Smad3 FoxH1 inh: 5.3; ERa SRC1 inh: -4.8

Results for O=C1Nc2ccccc2C(O)(C(=O)NCc2ccco2)N1c1ccc(Cl)c(Cl)c1 (centres undefined) ?
MRP resist rev: 13.0; ERb SRC1 inh: 46.5; MRP-1 activ: -3.1; ERa coact pot: 76.3; Smad3 FoxH1 inh: 4.8; ERa SRC1 inh: 28.9

How did Cn1cc(Br)c(C(=O)NNC(=O)c2ccccc2)n1 do in these assays?
MRP-1 activ: -0.7

How did O=C(CSc1nc2cc(Cl)ccc2s1)c1ccco1 do in these assays?
MRP resist rev: -0.2; ERb SRC1 inh: 8.0; MRP-1 activ: -2.1; ERa coact pot: 72.8; Smad3 FoxH1 inh: -7.9; ERa SRC1 inh: 12.3

What do the screens show for `COc1ccc2c(c1)[n+]([O-])c(/C(C)=N/NC(N)=S)c(C)[n+]2[O-]`?
Smad3 FoxH1 inh: 66.3*

Results for Cc1ccc(-n2c(SCC(=O)Nc3ccc4c(c3)OCO4)nnc2-c2cccs2)cc1 ?
MRP resist rev: -0.8; ERb SRC1 inh: 39.1; MRP-1 activ: -0.9; ERa coact pot: 378.2*[fluorescence artefact?]; Smad3 FoxH1 inh: -133.7; ERa SRC1 inh: 85.3*[fluorescence artefact?]

Results for c1ccc(Cn2c(CSc3nnnn3-c3ccccc3)nc3ccccc32)cc1 ?
MRP resist rev: 14.0; ERb SRC1 inh: 18.1; MRP-1 activ: -0.7; ERa coact pot: 72.8; Smad3 FoxH1 inh: 8.2; ERa SRC1 inh: 64.0*[fluorescence artefact?]

How did NNC(=O)[C@@H](O)[C@H](O)[C@H](O)CO do in these assays?
Smad3 FoxH1 inh: 0.8

Results for Cc1ccc2nc(N3CCN(C)CC3)c(C#N)cc2c1 ?
MRP resist rev: 4.3; ERb SRC1 inh: -10.3; MRP-1 activ: -0.9; ERa coact pot: 98.4; Smad3 FoxH1 inh: 3.3; ERa SRC1 inh: 0.3

What do the screens show for `Cc1cc(C)n(-c2nc(Nc3ccccc3)nc(-n3nc(C)cc3C)n2)n1`?
MRP resist rev: 13.1; ERb SRC1 inh: 55.4*[fluorescence artefact?]; MRP-1 activ: -3.1; ERa coact pot: 248.2*; Smad3 FoxH1 inh: 17.2; ERa SRC1 inh: 62.9*[fluorescence artefact?]

How did COCCCn1c2nc3ccccc3nc2c2c(=O)n(-c3ccccc3OC)c(C)nc21 do in these assays?
MRP resist rev: 3.6; ERb SRC1 inh: 4.7; MRP-1 activ: -3.5; ERa coact pot: 318.9*; Smad3 FoxH1 inh: 7.0; ERa SRC1 inh: 12.2

How did c1ccc(B2OC[C@@H]3OB(c4ccccc4)O[C@H]([C@@H]4COB(c5ccccc5)O4)[C@H]3O2)cc1 do in these assays?
Smad3 FoxH1 inh: -0.1
